In PubChem BioAssay (EPA / NIEHS) one finds AC50 and outcome data, which are given here for 13 compounds.

Records with an inconclusive call do not appear. Activity calls are given as the source filed them. How the source made its calls: active means hit-call score of the fitted dose curve at least 0.9, where 1 is the maximum; inconclusive means response in the unintended direction; inactive means score below 0.9.

A word on the AC50: it is the concentration at which the activity in the assay is half-maximal.

human Dopamine Receptor D4.4 (DRD4.4), DRD4 (gene 1815), sequence (P21917 whole entry, looked up): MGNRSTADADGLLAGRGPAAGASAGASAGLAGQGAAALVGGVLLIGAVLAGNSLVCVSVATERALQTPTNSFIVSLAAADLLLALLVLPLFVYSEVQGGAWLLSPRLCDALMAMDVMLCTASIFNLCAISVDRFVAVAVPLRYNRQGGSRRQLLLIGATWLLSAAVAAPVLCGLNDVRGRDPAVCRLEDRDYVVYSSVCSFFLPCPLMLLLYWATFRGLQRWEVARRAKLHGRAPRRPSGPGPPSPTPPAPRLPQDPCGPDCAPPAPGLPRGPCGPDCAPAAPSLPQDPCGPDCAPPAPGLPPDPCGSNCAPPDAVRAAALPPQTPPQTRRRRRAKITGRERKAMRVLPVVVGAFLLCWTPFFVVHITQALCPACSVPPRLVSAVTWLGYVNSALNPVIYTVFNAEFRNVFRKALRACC
D(1A) dopamine receptor (Homo sapiens), sequence (P21728 whole entry, looked up): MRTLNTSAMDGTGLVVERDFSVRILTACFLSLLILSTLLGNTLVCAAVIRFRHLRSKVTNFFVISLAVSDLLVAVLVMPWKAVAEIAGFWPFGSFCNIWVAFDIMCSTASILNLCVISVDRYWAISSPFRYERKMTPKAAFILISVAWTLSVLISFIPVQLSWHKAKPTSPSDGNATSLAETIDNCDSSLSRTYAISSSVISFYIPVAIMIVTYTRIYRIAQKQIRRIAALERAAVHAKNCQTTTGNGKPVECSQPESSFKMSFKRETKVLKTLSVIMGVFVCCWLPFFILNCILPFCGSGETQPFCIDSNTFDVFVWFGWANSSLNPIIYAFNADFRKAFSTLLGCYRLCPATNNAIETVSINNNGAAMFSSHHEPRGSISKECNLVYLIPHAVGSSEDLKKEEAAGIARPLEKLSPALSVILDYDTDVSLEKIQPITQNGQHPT
human Histamine 1 Receptor (H1), HRH1 (gene 3269), sequence (P35367 whole entry, looked up): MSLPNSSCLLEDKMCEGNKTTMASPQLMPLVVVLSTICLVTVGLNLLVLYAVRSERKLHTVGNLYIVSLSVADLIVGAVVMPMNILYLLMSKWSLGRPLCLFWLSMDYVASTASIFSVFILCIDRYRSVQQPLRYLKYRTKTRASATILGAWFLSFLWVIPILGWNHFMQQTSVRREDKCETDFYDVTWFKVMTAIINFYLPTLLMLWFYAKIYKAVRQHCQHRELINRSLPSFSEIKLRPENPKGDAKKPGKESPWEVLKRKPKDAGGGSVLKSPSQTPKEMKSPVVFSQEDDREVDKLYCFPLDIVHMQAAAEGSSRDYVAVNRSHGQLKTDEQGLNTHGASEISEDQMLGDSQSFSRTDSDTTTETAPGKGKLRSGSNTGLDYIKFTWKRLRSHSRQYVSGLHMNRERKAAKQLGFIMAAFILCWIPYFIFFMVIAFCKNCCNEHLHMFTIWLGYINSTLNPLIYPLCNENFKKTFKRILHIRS

For the first assay, the target named is human Dopamine Receptor D4.4 (DRD4.4), DRD4 (gene 1815) (UniProt P21917). Description: NVS_GPCR_hDRD4.4: NovaScreen (NVS) G Protein-Coupled Receptor Assay for human Dopamine Receptor D4.4 (DRD4.4) (AID 2283264). The method in brief:
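Filter-binding assay with a tritiated or iodinated ligand, cell-free receptor prepared from CHO, 1 hour. Loss of bound radioactivity versus DMSO; single 25 uM duplicate screen, then concentration-response for actives.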
As for `CCCCCCCCCCCCc1ccccc1S(=O)(=O)O`, the AC50 is 9.01 µM (active).
As for `Cc1oc(-c2ccccc2)nc1CCOc1ccc(C[C@H](Nc2ccccc2C(=O)c2ccccc2)C(=O)O)cc1`, the compound was classed as inactive.
`CCCOc1sc(C(=O)N2CCC(c3cc(CN)ccc3F)CC2)c(C)c1Br`: the AC50 was 16.9 µM (active).
Regarding `c1ccc2cc3c(ccc4ccccc43)cc2c1`, the concentration at half-maximal activity (AC50) was 35.5 µM (active).
The same measure, in the same setting: then `CC(=O)NC1(c2cccc(F)c2)CCN(CC[C@@]2(c3ccc(Cl)c(Cl)c3)CN(c3ccccc3)C(=O)CO2)CC1`, with 13.2 µM (active); and `CC1=C(/C=C/C(C)=C/C=C/C(C)=C/C(=O)O)C(C)(C)CCC1`, with 1.8 µM (active).
With `CCC(=C(c1ccc(O)cc1)c1ccc(OCCN(C)C)cc1)c1ccccc1`, the result was inactive.

In another assay the target is human Dopamine Receptor D2 (DRD2), DRD2 (gene 1813) (UniProt P14416). Description: NVS_GPCR_hDRD2s: NovaScreen (NVS) G Protein-Coupled Receptor Assay for human Dopamine Receptor D2 (DRD2) (AID 2283266). The method in brief: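 Test compound (25 uM, duplicate in the primary screen; concentration series at follow-up) competed with radioligand for human DRD2 in CHO-derived membrane protein. Filter-based scintillation counting was done 1.5 hours after dosing, with loss of signal analysed against DMSO.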
human Dopamine Receptor D2 (DRD2), DRD2 (gene 1813), sequence (P14416 whole entry, looked up): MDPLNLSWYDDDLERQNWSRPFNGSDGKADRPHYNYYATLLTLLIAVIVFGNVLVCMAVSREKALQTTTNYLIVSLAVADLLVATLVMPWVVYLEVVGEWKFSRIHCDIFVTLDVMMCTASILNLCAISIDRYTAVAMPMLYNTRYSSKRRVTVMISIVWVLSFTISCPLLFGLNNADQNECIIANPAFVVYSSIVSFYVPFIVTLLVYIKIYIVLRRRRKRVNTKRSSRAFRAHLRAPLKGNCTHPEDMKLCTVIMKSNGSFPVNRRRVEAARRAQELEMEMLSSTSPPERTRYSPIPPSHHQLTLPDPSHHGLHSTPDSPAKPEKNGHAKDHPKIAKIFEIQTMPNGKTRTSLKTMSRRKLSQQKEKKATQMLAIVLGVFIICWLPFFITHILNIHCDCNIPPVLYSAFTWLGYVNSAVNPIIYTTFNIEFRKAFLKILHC
In the case of `CCCCCCCCCCCCc1ccccc1S(=O)(=O)O`, the concentration at half-maximal activity (AC50) was 18.5 µM (active).
The same measure, in the same setting: the same measure for `CCCOc1sc(C(=O)N2CCC(c3cc(CN)ccc3F)CC2)c(C)c1Br`: 9.42 µM (active); for `CC(=O)NC1(c2cccc(F)c2)CCN(CC[C@@]2(c3ccc(Cl)c(Cl)c3)CN(c3ccccc3)C(=O)CO2)CC1`: 11 µM (active); for `COc1ccc([N+](=O)[O-])cc1N`: 7.93 µM (active).
As for `NC(=O)N(O)[C@@H]1C=C[C@H](Oc2cccc(Oc3ccc(F)cc3)c2)C1`, the call was inactive.
`CCN(CC)CCNc1ccc(CNC=O)c2sc3ccc(OC)cc3c(=O)c12`: the half-maximal activity concentration (AC50) was 18.8 µM (active).
On to `CC[C@H](c1ccc(O)cc1)[C@@H](CC)c1ccc(O)cc1`, for which the AC50 was 6.99 µM (active).
Same read-out and setting: the same measure for `CCC(=C(c1ccc(O)cc1)c1ccc(OCCN(C)C)cc1)c1ccccc1`: 0.647 µM (active).

Another assay addresses human Histamine 1 Receptor (H1), HRH1 (gene 3269) (UniProt P35367). Description: NVS_GPCR_hH1: NovaScreen (NVS) G Protein-Coupled Receptor Assay for human Histamine 1 Receptor (H1) (AID 2283268). The protocol:
NVS_GPCR_hH1 is a biochemical, single-readout assay that uses extracted gene-proteins in a cell-free assay. Measurements were taken 1 hour after chemical dosing in a 96-well plate.NVS_GPCR_hH1 is one of one assay component(s) measured or calculated from the NVS_GPCR_hH1 assay. It is designed to make measurements of radioligand binding, a form of binding reporter, as detected with scintillation counting signals by Filter-based radiodetection technology.Data from the assay component NVS_GPCR_hH1 was analyzed into 1 assay endpoint. This assay endpoint, NVS_GPCR_hH1, was analyzed in the positive analysis fitting direction relative to DMSO as the negative control and baseline of activity. Using a type of binding reporter, loss-of-signal activity can be used to understand changes in the binding as they relate to the gene HRH1. Furthermore, this assay endpoint can be referred to as a primary readout, because the performed assay has only produced 1 assay endpoint. To generalize the intended target to other relatable targets, this assay endpoint is annotated to the gpcr intended target family, where the subfamily is rhodopsin-like receptor.
Binding assays used specific radioligands (tritiated, iodinated) with non-radioactive competitive displacement ligands in agonist or antagonist protocols (as indicated) and various reference compounds and inhibitors to titrate specific binding to receptors and transporters. Most enzyme assays (CYPs, kinases, phosphatases, proteases, HDACs) used recombinant protein and specific substrates (fluorescence mostly, some colorimetric and radioactive) and inhibitors, followed by a biochemical separation of substrate and product. All assays for the biochemical HTS were initially run in duplicate at a single concentration (10 uM for CYP450 assays and 25 uM for all others). […] Each assay was run with positive and negative controls, and concurrent controls on every plate. The follow-up (secondary) screen tested active chemical-pairs in concentration series, as well as a few additional assays not tested in the primary screen, some selected negative inactives, and several cases re-run in the concentration series for confirmatory purposes.
In the case of `CCCCCCCCCCCCc1ccccc1S(=O)(=O)O`, the half-maximal activity concentration (AC50) was 25.2 µM (active).
The same measure, in the same setting: the same measure for `Cc1oc(-c2ccccc2)nc1CCOc1ccc(C[C@H](Nc2ccccc2C(=O)c2ccccc2)C(=O)O)cc1`: 35.5 µM (active); for `CCCOc1sc(C(=O)N2CCC(c3cc(CN)ccc3F)CC2)c(C)c1Br`: 18.2 µM (active); for `CCN(CC)CCNc1ccc(CNC=O)c2sc3ccc(OC)cc3c(=O)c12`: 7.5 µM (active).

A further assay concerns the target D(1A) dopamine receptor (Homo sapiens) (UniProt P21728). The experiment in a line: NVS_GPCR_hDRD1: NovaScreen (NVS) G Protein-Coupled Receptor Assay for human Dopamine Receptor D1 (DRD1) (AID 2283269). The essentials:
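Cell-free competition with radioligand, filter-trapped and scintillation-counted 1 h post-dose, using HEK293-derived human D1 preparation. Duplicate single-point testing at 25 uM first, then concentration series for actives; DMSO served as baseline, loss-of-signal scored.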
For `CCCCCCCCCCCCc1ccccc1S(=O)(=O)O`, the half-maximal activity concentration (AC50) was 6.99 µM (active).
The same measure, in the same setting: then `Cc1oc(-c2ccccc2)nc1CCOc1ccc(C[C@H](Nc2ccccc2C(=O)c2ccccc2)C(=O)O)cc1`, with 12.1 µM (active); and `CCCOc1sc(C(=O)N2CCC(c3cc(CN)ccc3F)CC2)c(C)c1Br`, with 3.56 µM (active); and `CCCCCCCCCCCCCC[N+](C)(C)C`, with 4.57 µM (active).
The same measure, in the same setting: the same measure for `CC(=O)NC1(c2cccc(F)c2)CCN(CC[C@@]2(c3ccc(Cl)c(Cl)c3)CN(c3ccccc3)C(=O)CO2)CC1`: 14.8 µM (active).
With `NC(=O)N1C(=O)C(C(=O)c2cc(Cl)cs2)c2cc(F)c(Cl)cc21` (stereo not drawn), the result was inactive.
As to `NC(=O)N(O)[C@@H]1C=C[C@H](Oc2cccc(Oc3ccc(F)cc3)c2)C1`, the concentration at half-maximal activity (AC50) was 25 µM (active).
The same measure, in the same setting: then `CCN(CC)CCNc1ccc(CNC=O)c2sc3ccc(OC)cc3c(=O)c12`, with 7.31 µM (active); and `CCC(=C(c1ccc(O)cc1)c1ccc(OCCN(C)C)cc1)c1ccccc1`, with 1.71 µM (active).
